# Laboratory results taken from publication PMC7862700, “An all-to-all approach to the identification of sequence-specific readers for epigenetic DNA modifications on cytosine”.
# Experiments:
# Assay in all cases: DAPPL (digital affinity profiling via proximity ligation, sequencing); 10 mM Tris-HCl pH 7.5, 50 mM NaCl, 1 mM DTT, 4% glycerol, room temperature, 30 min; GST-TFs on glutathione beads, 16-mer random dsDNA library, 0.1% formaldehyde crosslink after washing; high values mean tight binding
# Settings in all cases: protein: recombinant; tags: N-terminal GST; dsDNA, one strand shown
# ELK4 = biological target: T1, ELK4 (Homo sapiens, UniProt P28324-2 1-405)
# T1 sequence: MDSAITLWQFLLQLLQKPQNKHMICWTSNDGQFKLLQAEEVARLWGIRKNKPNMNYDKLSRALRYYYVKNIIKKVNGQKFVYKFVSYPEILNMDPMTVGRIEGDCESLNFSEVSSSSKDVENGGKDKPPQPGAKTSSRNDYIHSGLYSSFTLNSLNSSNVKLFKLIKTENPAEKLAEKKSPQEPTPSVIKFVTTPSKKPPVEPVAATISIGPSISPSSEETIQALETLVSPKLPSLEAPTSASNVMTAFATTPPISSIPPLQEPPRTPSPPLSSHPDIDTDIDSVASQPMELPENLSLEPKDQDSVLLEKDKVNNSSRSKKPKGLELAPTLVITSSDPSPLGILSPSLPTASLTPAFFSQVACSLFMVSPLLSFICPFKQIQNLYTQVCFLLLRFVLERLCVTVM
# In short: (§1)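 Yeast served to express human transcription factors as GST fusions, which were then captured on glutathione beads and labelled with DNA barcodes. Pooled with a tag-only sample, they were incubated with 200 nmole of a 16-mer random double-stranded DNA library for 30 min at room temperature in Tris/NaCl/DTT/glycerol buffer, washed, crosslinked with 0.1% formaldehyde, ligated by proximity, amplified by PCR and sequenced. Dividing each hexamer's read frequency for a factor by its frequency for the tag-only sample gives the binding signal.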
# ETV2 = biological target: T2, ETV2 (Homo sapiens, UniProt O00321 1-342)
# T2 sequence: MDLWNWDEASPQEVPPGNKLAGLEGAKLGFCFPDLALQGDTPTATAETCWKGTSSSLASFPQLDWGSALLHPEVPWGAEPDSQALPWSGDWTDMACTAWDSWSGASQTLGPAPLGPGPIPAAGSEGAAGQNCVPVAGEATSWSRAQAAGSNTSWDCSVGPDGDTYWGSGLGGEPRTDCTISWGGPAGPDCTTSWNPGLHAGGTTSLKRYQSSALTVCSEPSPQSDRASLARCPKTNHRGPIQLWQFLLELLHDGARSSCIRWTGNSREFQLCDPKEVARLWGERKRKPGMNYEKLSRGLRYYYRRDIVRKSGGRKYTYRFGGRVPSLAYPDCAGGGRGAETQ
# In short: as §1
# ELK1 = biological target: T3, ELK1 (Homo sapiens, UniProt P19419 1-428)
# T3 sequence: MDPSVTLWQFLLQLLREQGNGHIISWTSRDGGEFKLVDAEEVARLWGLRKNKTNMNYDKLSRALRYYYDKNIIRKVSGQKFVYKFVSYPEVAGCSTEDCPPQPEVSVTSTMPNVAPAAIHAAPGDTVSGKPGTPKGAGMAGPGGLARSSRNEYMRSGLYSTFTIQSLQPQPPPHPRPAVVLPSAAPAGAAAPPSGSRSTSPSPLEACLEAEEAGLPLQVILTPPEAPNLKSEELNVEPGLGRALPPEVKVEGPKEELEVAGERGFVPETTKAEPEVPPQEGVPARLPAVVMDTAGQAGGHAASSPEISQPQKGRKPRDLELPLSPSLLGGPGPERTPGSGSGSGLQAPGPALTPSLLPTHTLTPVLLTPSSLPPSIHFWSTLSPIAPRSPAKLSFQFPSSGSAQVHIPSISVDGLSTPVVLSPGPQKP
# In short: as §1
# GABPA = biological target: T4, GABPA (Homo sapiens, UniProt Q06546 1-454)
# T4 sequence: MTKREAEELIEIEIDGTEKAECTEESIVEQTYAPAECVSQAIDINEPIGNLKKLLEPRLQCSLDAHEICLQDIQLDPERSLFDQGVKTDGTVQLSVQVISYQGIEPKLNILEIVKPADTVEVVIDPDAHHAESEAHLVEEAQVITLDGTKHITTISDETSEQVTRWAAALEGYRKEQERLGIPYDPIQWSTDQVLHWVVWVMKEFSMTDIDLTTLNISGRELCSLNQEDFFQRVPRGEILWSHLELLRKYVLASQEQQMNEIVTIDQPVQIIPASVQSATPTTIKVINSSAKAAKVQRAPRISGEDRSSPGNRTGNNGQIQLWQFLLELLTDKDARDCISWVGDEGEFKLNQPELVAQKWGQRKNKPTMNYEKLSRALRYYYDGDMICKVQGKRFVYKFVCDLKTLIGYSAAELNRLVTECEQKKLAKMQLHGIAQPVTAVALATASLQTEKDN
# In short: as §1
# ELF1 = ELF1 (Homo sapiens, UniProt P32519 1-619)
# Sequence of ELF1 (P32519 whole entry): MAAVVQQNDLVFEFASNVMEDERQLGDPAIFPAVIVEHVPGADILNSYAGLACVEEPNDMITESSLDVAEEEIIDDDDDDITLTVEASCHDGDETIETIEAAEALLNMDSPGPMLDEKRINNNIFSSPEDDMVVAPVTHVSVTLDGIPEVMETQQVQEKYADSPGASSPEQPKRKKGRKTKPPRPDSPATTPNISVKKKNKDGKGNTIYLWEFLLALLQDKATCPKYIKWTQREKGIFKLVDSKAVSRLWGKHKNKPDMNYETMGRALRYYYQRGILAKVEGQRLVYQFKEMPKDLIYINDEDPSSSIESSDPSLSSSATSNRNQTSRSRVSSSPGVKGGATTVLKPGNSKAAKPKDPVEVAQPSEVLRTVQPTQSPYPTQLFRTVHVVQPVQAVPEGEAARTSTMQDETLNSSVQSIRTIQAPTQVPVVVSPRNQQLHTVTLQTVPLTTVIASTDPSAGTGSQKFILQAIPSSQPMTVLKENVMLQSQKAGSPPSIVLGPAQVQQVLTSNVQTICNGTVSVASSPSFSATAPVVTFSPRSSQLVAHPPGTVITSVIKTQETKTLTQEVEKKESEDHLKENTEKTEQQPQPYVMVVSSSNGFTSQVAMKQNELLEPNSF
# In short: as §1
# ETV1 = ETV1 (Homo sapiens, UniProt P50549 1-477)
# Sequence of ETV1 (P50549 whole entry): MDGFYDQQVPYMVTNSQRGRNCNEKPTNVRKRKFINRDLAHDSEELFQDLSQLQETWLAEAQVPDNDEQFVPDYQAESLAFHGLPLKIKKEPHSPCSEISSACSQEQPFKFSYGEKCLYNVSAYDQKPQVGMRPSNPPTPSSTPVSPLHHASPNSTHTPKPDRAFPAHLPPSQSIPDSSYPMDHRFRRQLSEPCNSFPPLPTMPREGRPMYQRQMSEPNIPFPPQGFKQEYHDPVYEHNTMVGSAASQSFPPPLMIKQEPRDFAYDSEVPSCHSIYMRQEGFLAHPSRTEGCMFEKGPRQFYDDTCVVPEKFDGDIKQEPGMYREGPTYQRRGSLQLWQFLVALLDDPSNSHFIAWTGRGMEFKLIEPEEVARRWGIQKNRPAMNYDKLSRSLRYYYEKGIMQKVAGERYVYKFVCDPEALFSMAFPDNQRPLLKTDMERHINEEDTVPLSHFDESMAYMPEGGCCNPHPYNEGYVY
# In short: as §1
# ERF = biological target: T5, ERF (Homo sapiens, UniProt P50548 1-548)
# T5 sequence: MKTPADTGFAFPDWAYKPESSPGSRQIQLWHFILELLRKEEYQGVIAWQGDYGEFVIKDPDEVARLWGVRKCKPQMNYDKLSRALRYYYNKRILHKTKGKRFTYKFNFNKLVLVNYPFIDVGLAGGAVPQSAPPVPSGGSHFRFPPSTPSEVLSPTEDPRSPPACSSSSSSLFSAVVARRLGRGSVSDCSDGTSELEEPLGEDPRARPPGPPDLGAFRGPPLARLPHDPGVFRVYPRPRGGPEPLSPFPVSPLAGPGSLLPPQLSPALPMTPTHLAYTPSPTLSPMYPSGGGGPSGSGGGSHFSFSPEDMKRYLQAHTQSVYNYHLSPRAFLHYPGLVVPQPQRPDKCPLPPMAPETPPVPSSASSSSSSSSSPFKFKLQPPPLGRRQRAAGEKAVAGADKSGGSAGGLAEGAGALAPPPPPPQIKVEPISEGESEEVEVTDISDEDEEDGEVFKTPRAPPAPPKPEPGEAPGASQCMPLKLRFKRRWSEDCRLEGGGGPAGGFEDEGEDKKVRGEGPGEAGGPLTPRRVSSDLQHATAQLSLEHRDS
# In short: as §1
# ETV3 = biological target: T6, ETV3 (Homo sapiens, UniProt P41162-2 1-143)
# T6 sequence: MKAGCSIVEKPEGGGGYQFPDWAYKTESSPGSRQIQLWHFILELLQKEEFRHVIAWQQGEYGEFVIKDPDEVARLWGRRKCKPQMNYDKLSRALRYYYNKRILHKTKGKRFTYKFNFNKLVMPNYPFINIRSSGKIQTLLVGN
# In short: as §1
sequence,measurement,setting,value
GTAACG,binding signal,ELK4,"1.03 fold enrichment (6-mer frequency, TF over GST control)"
same,binding signal,ETV2,"1.08 fold enrichment (6-mer frequency, TF over GST control)"
GACCAA,binding signal,ELK1,"1.05 fold enrichment (6-mer frequency, TF over GST control)"
same,binding signal,GABPA,"1.04 fold enrichment (6-mer frequency, TF over GST control)"
same,binding signal,ELF1,"1.02 fold enrichment (6-mer frequency, TF over GST control)"
same,binding signal,ELK4,"1.01 fold enrichment (6-mer frequency, TF over GST control)"
CAACGG,binding signal,ELK4,"1.01 fold enrichment (6-mer frequency, TF over GST control)"
same,binding signal,ETV1,"1.01 fold enrichment (6-mer frequency, TF over GST control)"
same,binding signal,ERF,"1.08 fold enrichment (6-mer frequency, TF over GST control)"
same,binding signal,ETV3,"1.01 fold enrichment (6-mer frequency, TF over GST control)"
